Laboratory results: PubChem BioAssay AID504832 (National Center for Advancing Translational Sciences (NCATS), 2011)
Hit rate of the full screen: of about 310,000 compounds, about 18,000 (5.8%) were called active. Not shown: some 22% with an inconclusive outcome. This excerpt belongs to a sample that is enriched for actives. A number with no mark means an inactive call. Calls come from the whole dose curve; as a rule, active = well fitted inhibition curve with a large enough effect; inconclusive = small, poorly fitted or top-dose-only effect, or another doubt; inactive = no such curve, though single readings can be large or run the other way. Non-standard residues stand in square brackets, D forms with d. Residues, ends and D or L forms follow the SMILES beside them. *: point of attachment. PhAc = O=C(Cc1ccccc1)*

Test: Primary qHTS for delayed death inhibitors of the malarial parasite plastid, 48 hour incubation
Details: P. falciparum luciferase growth in erythrocytes; series mostly up to 28.7 µM; activity change, negative = inhibition: at the top concentration
Procedure, shortened: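 Read-out is firefly luciferase luminescence from an integrated reporter in P. falciparum, so falling signal marks reduced parasite growth. Infected erythrocytes were at 2% hematocrit and 0.1% parasitemia (final) in Albumax-supplemented RPMI 1640.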
% is set by controls: 0 for no effect and ±100 for the full control effect; potency is the fitted concentration of half-maximal effect.

Compound | Potency | activity change, negative = inhibition
Cc1ccc(N2C(=O)C3C4C=CC(CC4)C3C2=O)cc1Br (stereo not given) | – | 0%
Cc1ccnc(N2CCCC(C(=O)NC3CC3)C2)n1 (stereo not given) | – | -1.35%
Cc1cccc(C)c1NC(=O)CSc1nc2c([nH]1)c(=O)n(C)c(=O)n2C | – | -6.97%
CN(C)CCCn1c(SCc2ccc(Cl)cc2)nnc1-c1ccncc1 | – | -6.49%
NS(=O)(=O)c1cccc(NC(=O)CN2CCCc3ccccc32)c1 | – | -0.755%
CC(C)C[C@@H](NC(=O)[C@H]1CCCN1C(=O)Cc1ccccc1)C(N)=O (PhAc-[dP]-[dL]-NH2) | – | 8.09% [at 0.00184 µM]
CCOC(=O)C1CCN(C(=O)C2CCN(S(=O)(=O)c3c(C)noc3C)CC2)CC1 | – | -3.05%
O=C(NCCCN1CCOCC1)C1CCCN(S(=O)(=O)N2CCCCC2)C1 (stereo not given) | – | 22.9%
Cn1c(Nc2ccccc2)cc(=O)n(C)c1=O | – | -11.8%
CCOC(=O)c1ccccc1NC(=O)COC(=O)CCC(=O)N1CCOCC1 | – | 46.9%
CN(CCNC(=O)c1cc2c(-c3ccccc3F)nn(C)c2s1)C1CCCCC1 | 1.65 µM (active) | –
CCOCCCNC(=O)C1(O)c2cc(Br)ccc2NC(=O)N1c1ccc(C)c(C)c1 (stereo not given) | – | -7.48% [at 0.00184 µM]
CCOc1ccc(-c2nnc(-c3ccco3)o2)cc1 | – | -31.2%
COc1ccc(N(C(=O)c2cccnc2)S(=O)(=O)c2ccc(OC)c(OC)c2)cc1 | – | 8.24%
O=C1CC(c2cccc(Br)c2)C2=C(CCCC2=O)N1 (stereo not given) | – | 5.31%
O=C(O)c1ccc2c(=O)n3c(nc2c1)/C(=C/c1ccc(OC(F)F)cc1OC(F)F)CC3 | – | -15.1%
Cn1cc(/C=C/c2nc3ccccc3c(=O)n2-c2cccc([N+](=O)[O-])c2)c2ccccc21 | 10.4 µM (active) | –
CCc1nc(Nc2ccc3nccnc3c2)c2oc3ccccc3c2n1 | 1.04 µM (active) | –
CC(C)N(C(=O)c1ccc(-c2ccccc2F)cc1)C(C)C | 10.4 µM (active) | –
COCCn1c(SCC(=O)Nc2ccccc2F)nc2c(c1=O)SCC2 | – | -12.9%
CC(C)C1N=C2c3ccccc3N=C(SCC(=O)c3ccc(O)c(O)c3)N2C1=O (stereo not given) | 11.7 µM (active) | –
c1ccc(C2CCC(N3CCC(N4CCCCC4)CC3)CC2)cc1 (stereo not given) | 10.4 µM (active) | –
CCCCC(=O)Nc1c2c(nn1-c1ccc([N+](=O)[O-])cc1)CS(=O)(=O)C2 | – | 11.6%
CNC(=O)c1ccc(NC(=O)c2cccc(C(F)(F)F)c2)cc1 | – | -18.5%
COc1ccc(S(=O)(=O)N2CCCCC2)cc1NC(=O)c1cc([N+](=O)[O-])ccc1N1CCOCC1 | 9.28 µM (active) | –

Compound | Potency | activity change, negative = inhibition
O=C(NNC(=S)NCc1ccccc1)c1ccc(OC(F)F)cc1 | – | 6.83%
CC(NC(=O)c1cccc(S(=O)(=O)N2CCc3ccccc3C2)c1)c1ccco1 (stereo not given) | – | 9.95%
COc1cccc(C(=O)N2CCC(n3nccc3NC(=O)C3CCOC3)CC2)c1 (stereo not given) | – | 1.74%
O=C(/C=C/c1ccco1)NC(=S)Nc1ccccc1Br | – | 16.6%
COc1ccc(/C=C(/NC(=O)c2ccccc2)C(=O)Nc2cccc(C(=O)O)c2)cc1 | – | 2.11%
CN(C)CCCN(C(=O)c1ccc(S(=O)(=O)N2CCCc3ccccc32)cc1)c1nc2ccc(F)cc2s1 | 13.1 µM (active) | –
O=C(Cn1cc(-c2nnnn2-c2ccc(Cl)cc2)c(=O)c2ccccc21)c1ccccc1 | 1.65 µM (active) | –
CCN(CC)c1ccc2cc(C(N)=O)/c(=N\NC(=O)c3ccncc3)oc2c1 | – | -16%
CCOc1ccc(NC(=O)CCC(=O)NNC(=O)NC2CCCCC2)cc1 | – | -21.8%
CSCC[C@H](NC(=O)N1CCn2c1nc1ccccc12)C(=O)NC1CCCCC1 | – | -18.4%
Cc1ccc(N(Cc2cc(=O)[nH]c3ccccc23)C(=O)CCl)cc1 | 9.28 µM (active) | –
CC(=O)N1CCN(C(=O)C2(NC(=O)Nc3ccc(C)cc3)CCCCC2)CC1 | – | 40.1%
CCc1ccc(N(CC(=O)NCc2cccnc2)S(=O)(=O)c2ccccc2)cc1 | – | 97.9%
O=C(O)c1ccccc1C(=O)Nc1nc(-c2ccccc2)cs1 | – | 1.55%
Cc1cc(C)c(C#N)c(SCC(=O)N(CC(C)C)C2CCS(=O)(=O)C2)n1 (stereo not given) | – | -10.3%
CC(NC(=O)c1ccccc1C(=O)O)c1ccc(-n2ccnc2)cc1 (stereo not given) | – | 0%
Cc1cc(NC(=O)CSCc2ccccc2C)no1 | – | 14.7%
CC1(C)CCc2nc(SCc3ccccc3)c(C#N)cc2C1 | 5.22 µM (active) | –
COc1cc2[nH]c(=O)n(CCC(=O)NC3CCN(Cc4ccccc4)CC3)c(=O)c2cc1OC | – | 21.7%
O=C(NC(=S)Nc1ccc(Cl)cc1Cl)C1CC1 | – | 24.5%
N/C(=N\OC(=O)/C=C/c1ccccc1)c1ccc(Br)cc1 | – | 4.81%
COc1cc(/C=N/NC(=O)Cc2ccccc2)cc(OC)c1OC | – | 6.42%
COc1ccc(C)cc1N(CC(=O)NC(C)c1ccccc1)S(C)(=O)=O (stereo not given) | – | -4.34%
Cn1c(-c2ccc(C(F)(F)F)cc2)cc2onc(-c3ccccc3)c2c1=O | – | 178%
Cc1cc(C)nc(N/N=C/c2ccc([N+](=O)[O-])o2)n1 | – | -1.43% [at 0.00184 µM]
